In PubChem BioAssay (NCATS):
Inconclusive results are not listed. Activity calls are given as the source filed them. Calls follow the shape of the dose curve; as a rule, active = well fitted curve in the direction sought with a large enough effect; inconclusive = small, poorly fitted or top-dose-only effect, or another doubt; inactive = no such curve, though single readings can be large; an effect the other way counts as inactive or inconclusive.

Key:
NIH3T3 = experiment: qHTS assay to identify novel small-molecules to repurpose for Merkel cell carcinoma treatment (AID 1296009); conditions: MCC and control cell lines, CellTiter-Glo viability, 72 h; at 44.8 µM (top of the series) unless noted; also: nearly all actives have a fitted effect of over 60% in size
How it was run: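 Cells were incubated with compound for 72 hr at 37 degree celsius before CellTiter-Glo addition. Luminescence was normalized with no-cell wells as full cytotoxicity and DMSO as baseline.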

C33A = experiment: Primary qHTS to identify gynecologic anti-cancer compounds using libraries of approved drugs and bioactive compounds (AID 1345084); conditions: Gynecologic cancer cell panel viability, ATPlite luminescence, 48 h; series mostly up to 57.5 µM; also: % is scaled to controls: 0 for no effect and ±100 for the full control effect; nearly all actives have a fitted effect of over 55% in size
How it was run: (§1)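 48 h compound exposure at 37 C, 5% CO2; five-point qHTS. ATPlite luminescence readout of cell ATP.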

CAOV3 = experiment: as above; conditions: Gynecologic cancer cell panel viability, ATPlite luminescence, 48 h; series mostly up to 57.5 µM
How it was run: as §1

CASKI = experiment: as above; conditions: Gynecologic cancer cell panel viability, ATPlite luminescence, 48 h; series mostly up to 57.5 µM
How it was run: as §1

Es-2 = experiment: as above; conditions: Gynecologic cancer cell panel viability, ATPlite luminescence, 48 h; series mostly up to 57.5 µM
How it was run: as §1

HeLa = experiment: as above; conditions: Gynecologic cancer cell panel viability, ATPlite luminescence, 48 h; series mostly up to 57.5 µM
How it was run: as §1

Hek293T = experiment: as above; conditions: Gynecologic cancer cell panel viability, ATPlite luminescence, 48 h, control line for the selectivity index; series mostly up to 57.5 µM
How it was run: as §1

JEG-3 = experiment: as above; conditions: Gynecologic cancer cell panel viability, ATPlite luminescence, 48 h; series mostly up to 57.5 µM
How it was run: as §1

OV90 = experiment: as above; conditions: Gynecologic cancer cell panel viability, ATPlite luminescence, 48 h; series mostly up to 57.5 µM
How it was run: as §1

PA-1 = experiment: as above; conditions: Gynecologic cancer cell panel viability, ATPlite luminescence, 48 h; series mostly up to 57.5 µM
How it was run: as §1

SKOV3 = experiment: as above; conditions: Gynecologic cancer cell panel viability, ATPlite luminescence, 48 h; series mostly up to 57.5 µM
How it was run: as §1

Tov-21-G = experiment: as above; conditions: Gynecologic cancer cell panel viability, ATPlite luminescence, 48 h; series mostly up to 57.5 µM
How it was run: as §1

Tov112D = experiment: as above; conditions: Gynecologic cancer cell panel viability, ATPlite luminescence, 48 h; series mostly up to 57.5 µM
How it was run: as §1

COc1cc(/C=C/C(=O)O[C@H]2[C@H](O)[C@@H](CO)O[C@@]2(CO)O[C@H]2O[C@H](CO)[C@@H](O)[C@H](O)[C@H]2O)cc(OC)c1O
inactive: outcome (NIH3T3) inactive [at 17.4 µM] | Potency (C33A) | Potency (CAOV3) | outcome (CASKI) | Potency (Es-2) | Potency (HeLa) | Potency (Hek293T) | Potency (JEG-3) | Potency (OV90) | Potency (PA-1) | Potency (SKOV3) | Potency (Tov-21-G) | Potency (Tov112D)

COc1ccc(C2C(C(=O)O)C(C(=O)O)C2c2ccc(OC)cc2O[C@@H]2O[C@H](CO)[C@@H](O)[C@H](O)[C@H]2O)c(O[C@@H]2O[C@H](CO)[C@@H](O)[C@H](O)[C@H]2O)c1 (some centres undefined)
inactive: outcome (NIH3T3) inactive [at 17.4 µM] | Potency (C33A) | Potency (CAOV3) | outcome (CASKI) | Potency (Es-2) | Potency (HeLa) | Potency (Hek293T) | Potency (JEG-3) | Potency (OV90) | Potency (PA-1) | Potency (SKOV3) | Potency (Tov-21-G) | Potency (Tov112D)

CC1=COC(OC2OC(CO)C(O)C(O)C2O)C2C(CO)CC(OC(=O)/C=C/c3ccc(O)cc3)C12 (centres undefined)
inactive: outcome (NIH3T3) inactive [at 17.4 µM] | Potency (C33A) | Potency (CAOV3) | outcome (CASKI) | Potency (Es-2) | Potency (HeLa) | Potency (Hek293T) | Potency (JEG-3) | Potency (OV90) | Potency (PA-1) | Potency (SKOV3) | Potency (Tov-21-G) | Potency (Tov112D)

C=C1C[C@H](O)[C@@H](O)[C@@]2(C)C1[C@@H](O)[C@H]1OC(=O)C3[C@@H](C)[C@@H](O)[C@H](O)C2[C@]31C (some centres undefined)
inactive: outcome (NIH3T3) | Potency (C33A) | Potency (CAOV3) | outcome (CASKI) | Potency (Es-2) | Potency (HeLa) | Potency (Hek293T) | Potency (JEG-3) | Potency (OV90) | Potency (PA-1) | Potency (SKOV3) | Potency (Tov-21-G) | Potency (Tov112D)

CC(=O)O[C@@]1(C)[C@@H]2CC(=C(C)C)C(=O)C[C@@]2(C)CC[C@H]1OC(=O)C1(C)OC1C (some centres undefined)
inactive: outcome (NIH3T3) | Potency (C33A) | Potency (CAOV3) | outcome (CASKI) | Potency (Es-2) | Potency (HeLa) | Potency (Hek293T) | Potency (JEG-3) | Potency (OV90) | Potency (PA-1) | Potency (SKOV3) | Potency (Tov-21-G) | Potency (Tov112D)

CCC(C)/C=C(C)/C=C/C1=CC2=CC(=O)C(C)(O)C(OC(C)=O)C2CO1 (centres undefined)
inactive: outcome (NIH3T3) | Potency (C33A) | Potency (CAOV3) | outcome (CASKI) | Potency (Es-2) | Potency (HeLa) | Potency (Hek293T) | Potency (JEG-3) | Potency (OV90) | Potency (PA-1) | Potency (SKOV3) | Potency (Tov-21-G) | Potency (Tov112D)

C/C=C(\C)C(=O)OC[C@H]1O[C@@H](O[C@H]2[C@@H](O[C@H]3O[C@H](COC(=O)/C(C)=C/C)[C@@H](O)[C@H](O)[C@H]3O[C@@H]3O[C@H](CO)[C@@H](O)[C@H](OC(=O)/C(C)=C/C)[C@H]3O)O[C@H](COC(=O)/C(C)=C/C)[C@@H](O)[C@@H]2O)[C@H](O)[C@@H](O)[C@@H]1O
inactive: outcome (NIH3T3) inactive [at 9.27 µM] | activity change, negative = cytotoxicity (C33A) 12.3% [at 11.6 µM] | activity change, negative = cytotoxicity (CAOV3) 5.53% [at 11.6 µM] | activity change, negative = cytotoxicity (CASKI) -1.71% [at 11.6 µM] | activity change, negative = cytotoxicity (Es-2) 4.24% [at 11.6 µM] | activity change, negative = cytotoxicity (HeLa) -5.55% [at 11.6 µM] | activity change, negative = cytotoxicity (Hek293T) 8.78% [at 11.6 µM] | activity change, negative = cytotoxicity (JEG-3) 2.17% [at 11.6 µM] | activity change, negative = cytotoxicity (OV90) -2.51% [at 11.6 µM] | activity change, negative = cytotoxicity (PA-1) -18.4% [at 11.6 µM] | activity change, negative = cytotoxicity (SKOV3) 3.76% [at 11.6 µM] | activity change, negative = cytotoxicity (Tov-21-G) 2.42% [at 11.6 µM] | activity change, negative = cytotoxicity (Tov112D) 2.79% [at 11.6 µM]

C[C@@H]1C[C@@H](O)[C@@]23CO[C@]2(CO)CCC[C@@H]3[C@@]12C[C@@H](c1ccoc1)OC2=O
inactive: outcome (NIH3T3) | Potency (C33A) | Potency (CAOV3) | outcome (CASKI) | Potency (Es-2) | Potency (HeLa) | Potency (Hek293T) | Potency (JEG-3) | Potency (OV90) | Potency (PA-1) | Potency (SKOV3) | Potency (Tov-21-G) | Potency (Tov112D)

C=C1C[C@@]2(O)O[C@@]3(C[C@H]2C(C)C)[C@@H](C)CC[C@@H]13
inactive: outcome (NIH3T3) | Potency (C33A) | Potency (CAOV3) | outcome (CASKI) | Potency (Es-2) | Potency (HeLa) | Potency (Hek293T) | Potency (JEG-3) | Potency (OV90) | Potency (PA-1) | Potency (SKOV3) | Potency (Tov-21-G) | Potency (Tov112D)

CCC1(O)CC2c3cc(OC)c(OC)cc3CCN2CC1CC(C)C (centres undefined)
inactive: outcome (NIH3T3) | Potency (C33A) | Potency (CAOV3) | outcome (CASKI) | Potency (Es-2) | Potency (HeLa) | Potency (Hek293T) | Potency (JEG-3) | Potency (OV90) | Potency (PA-1) | Potency (SKOV3) | Potency (Tov-21-G) | Potency (Tov112D)

O=C(N[C@H](Cc1ccccc1)C(=O)O)c1sc2cc(F)ccc2c1Cl
inactive: outcome (NIH3T3) | Potency (C33A) | Potency (CAOV3) | outcome (CASKI) | Potency (Es-2) | Potency (HeLa) | Potency (Hek293T) | Potency (JEG-3) | Potency (OV90) | Potency (PA-1) | Potency (SKOV3) | Potency (Tov-21-G) | Potency (Tov112D)

COc1cn(-c2ccc(-n3cccn3)cc2F)nc(-c2ccnn2-c2ccccc2)c1=O
inactive: outcome (NIH3T3) | Potency (C33A) | Potency (CAOV3) | outcome (CASKI) | Potency (Es-2) | Potency (HeLa) | Potency (Hek293T) | Potency (JEG-3) | Potency (OV90) | Potency (PA-1) | Potency (SKOV3) | Potency (Tov-21-G) | Potency (Tov112D)

CC(C)[C@@](O)(c1ccc2cc(OC(F)F)c(OC(F)F)cc2c1)c1cn[nH]n1
inactive: outcome (NIH3T3) | Potency (C33A) | Potency (CAOV3) | outcome (CASKI) | Potency (Es-2) | Potency (HeLa) | Potency (Hek293T) | Potency (JEG-3) | Potency (OV90) | Potency (PA-1) | Potency (SKOV3) | Potency (Tov-21-G) | Potency (Tov112D)
